M1 ag: M1 muscarinic receptor agonists, primary screen, CHO-M1 cells, Fluo-4 calcium, agonist mode; Muscarinic acetylcholine receptor M1; Fluo-4 calcium fluorescence; stronger effect = higher value; B-score at 10 µM; 3% of 64,000 active;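 active = fluorescence rise, raw or as B-score row- and column-corrected plate score, outside the 99.7% band of its plate's samples, either direction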
M1 antag: antagonists of rat M1 muscarinic receptor | 3.4% of 64,000 active | B-score at 10 µM | Muscarinic acetylcholine receptor M1 (Rattus norvegicus), P08482 | CHO-M1 cells, Fluo-4 calcium, ACh EC80 antagonist mode; stronger effect = lower value;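 active = calcium fluorescence response, raw or row-and-column corrected B-score, differing from the plate sample mean either way at a set confidence level, mostly lower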
Cav3 T inh: Cav3.2 calcium influx blockers – cell-based, Fluo-4 calcium fluorescence, FDSS, MLSMR library, primary screen; B-score at 10 µM; 4% of 100,000 active; AID 449739, 2010; Cav3.2-expressing cells; stronger effect = lower value; Voltage-dependent T-type calcium channel subunit alpha-1H (Homo sapiens), O95180;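 active = single-dose well whose peak fluorescence ratio is a statistical outlier from its plate by either plate-standardised score or position-corrected B-score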
PLAP act: PLAP enzyme activators, biochemical, luminescence, HTS; purified PLAP enzyme, luminescent substrate read-out; stronger effect = higher value; Alkaline phosphatase, placental type (Homo sapiens), P05187; activation fold at 20 µM; 1.2% of 96,000 active; AID 696, 2007; in the data active = activation fold above about 2
Target sequence (P05187 whole entry, looked up): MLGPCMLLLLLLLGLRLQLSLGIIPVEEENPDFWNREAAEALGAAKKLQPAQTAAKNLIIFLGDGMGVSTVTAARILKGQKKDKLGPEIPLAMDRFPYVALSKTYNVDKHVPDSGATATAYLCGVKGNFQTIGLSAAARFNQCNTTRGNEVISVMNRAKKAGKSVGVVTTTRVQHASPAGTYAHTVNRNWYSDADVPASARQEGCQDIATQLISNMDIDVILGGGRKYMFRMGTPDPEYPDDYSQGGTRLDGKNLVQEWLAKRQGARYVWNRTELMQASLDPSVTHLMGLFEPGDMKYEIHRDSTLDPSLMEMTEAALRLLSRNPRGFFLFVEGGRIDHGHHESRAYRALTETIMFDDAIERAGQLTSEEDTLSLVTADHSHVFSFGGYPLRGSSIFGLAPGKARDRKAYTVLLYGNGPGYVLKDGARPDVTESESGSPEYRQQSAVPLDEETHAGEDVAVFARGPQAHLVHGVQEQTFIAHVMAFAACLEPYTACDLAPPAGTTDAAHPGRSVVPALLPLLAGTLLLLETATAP
Numbers without * were called inactive; / = no result given. Only some compounds are listed: those with a hit (about 7.6% of all), similar ones and a draw of the others.

SMILES	M1 ag	M1 antag	Cav3 T inh	PLAP act
COc1ccc(S(=O)(=O)N2CCOC2CNC(=O)C(=O)NCCc2c[nH]c3ccccc23)cc1C (centres undefined)	/	/	-3.5*	/
O=C(c1ccc(Cl)cc1)N1CCC(O)(CSc2ccccc2)CC1	/	/	/	1.2
Cc1ccc(-c2cc3nn(-c4ccccc4)c(N)c3c(=O)o2)cc1	/	/	0.88	0.9
O=C(CCc1ccccc1)NNC(=S)NC(=O)c1ccc(Cl)cc1	/	/	-3.7*	0.8
CCOC(=O)C1=C(C)N=C2SC(C)C(=O)N2C1c1ccc(OCC)c(OCC)c1 (centres undefined)	0.63	-0.48	-0.69	1.4
COc1ccc(Br)cc1C(=O)Nc1cc(C)cc(C)c1	/	/	0.31	1.1
CCCc1cc(SCC(=O)Nc2c(C)n(C)n(-c3ccccc3)c2=O)n2c(nc3ccccc32)c1C#N	/	/	-0.16	1.3
O=[N+]([O-])c1ccc2nc(SCc3ccccc3Cl)sc2c1	/	/	-4.1*	0.3
C/C(=C\C(=O)c1ccc(C)o1)Nc1ccc(C(=O)O)cc1C	0.065	3*	-0.15	1
Cc1ccc(NC(=O)c2cc(S(=O)(=O)N3CCCCC3)cs2)cc1	/	/	-4.8*	0.8
CC(=O)C1=C(C)OC(N)=C(C#N)C1c1cc2cc(C)c(C)cc2nc1Cl (centres undefined)	/	/	/	1.4
CC(C)(C)NS(=O)(=O)c1ccc(CCC(=O)NCc2ccc3c(c2)OCO3)cc1	/	/	-0.0041	/
O=C(c1ccccc1)c1ccc(C(=O)N2CCN(c3ccc(F)cc3)CC2)o1	-0.65	1.2	-3	1.4
O=C(NC1CCCCC1)C(c1ccncc1)N(Cc1ccccc1)C(=O)c1ccc(-c2ccccc2)[nH]1 (centres undefined)	/	/	/	1.2
NC1=NC2(CCN(Cc3ccccc3)CC2)n2c(nc3ccccc32)N1	-0.95	-0.89	-0.32	2.6*
O=C(COC(=O)c1cccc(S(=O)(=O)N2CCOCC2)c1)Nc1nc(-c2ccccc2Cl)cs1	/	/	-5*	1.1
COC(=O)c1ccc(C)c(NS(=O)(=O)c2ccc(C)c([N+](=O)[O-])c2)c1	/	/	-5.5*	1
CCc1ccc(OCC(=O)N/N=C2\CC(=O)c3ccccc32)cc1	/	/	-1.7	2.4*
CCOC(=O)N1CCN(C(=O)c2ccc3c(=O)n(Cc4ccc(OC)cc4)c(=S)[nH]c3c2)CC1	1.8	-1.7	-4.1*	/
O=C(Nc1ccc(F)cc1)c1cc(S(=O)(=O)Nc2ccc(F)cc2)cs1	/	/	-5.8*	1.1
COC(=O)c1sccc1NC(=O)CSc1ccccc1NS(=O)(=O)c1ccccc1Cl	/	/	-4.3*	1.3
Cc1c(Cl)cccc1NC(=O)c1nc(C)n(-c2cc(OC(C)C)c(Cl)cc2Cl)n1	/	/	-12*	1
Cc1[nH]nc(-c2ccc(O)cc2O)c1Oc1ccccc1	1.1	-0.5	-4.5*	1.7
CCOC(=O)N1CCN(C(=O)CN(C2CCCCC2)S(=O)(=O)c2ccc(C)cc2)CC1	-0.51	-0.18	0.95	1.6
c1ccc(CN2c3ccccc3-c3nc4ccccc4n3C2c2ccccn2)cc1 (centres undefined)	/	/	-6.6*	1.3
SMILES	M1 ag	M1 antag	Cav3 T inh	PLAP act
COc1ccc(N2C(=O)CN=C2Nc2nc(C)cc(C)n2)cc1	-0.011	0.53	0.22	2.3*
CCOc1ccc(C2/C(=C(\O)c3ccc(OC)c(OC)c3)C(=O)C(=O)N2c2cc(C)on2)cc1OC (centres undefined)	-0.5	-0.14	-0.072	1.1
Cc1cccc2c1NC(=O)C2(c1ccc(O)cc1)c1ccc(O)cc1	/	/	-5.1*	1
Cc1ccc(C)c2[nH]c(=O)c(CN(CCN3CCCC3)C(=O)Nc3cccc(Cl)c3)cc12	-0.36	-0.75	-7.6*	1.4
CCN(CC)c1ccc2cc(-c3nc4ccccc4[nH]3)c(=O)oc2c1	419*	-21*	-7.3*	0.9
CC(C)(C)NC(=O)C1CCN(C(=O)c2ccc(Br)cc2)CC1	-0.84	0.14	0.6	1.1
COc1ccc(C(=O)/C(=C\c2ccco2)N2C=CC=CC2=C(C#N)C#N)cc1	/	/	-6.8*	1.1
CCOC(=O)Cn1c(=O)c2c(nc(Br)n2Cc2ccccc2Cl)n(C)c1=O	/	/	-0.1	/
O=C(CSc1nnc(-c2ccccc2F)n1C1CCCCC1)N1CCCC1	0.45	0.8	0.45	1.2
CC(NC(=O)C1CCCN(S(=O)(=O)c2cnc[nH]2)C1)c1ccccc1 (centres undefined)	0.61	0.63	0.84	0.9
CCOC(=O)C1=C(c2cccc(F)c2)NC(=S)NC1C (centres undefined)	/	/	-0.063	0.9
COc1ccc(-c2cc(CCCC(=O)NCCc3ccc(OC)cc3OC)no2)cc1	-0.35	-0.083	-0.59	1.1

Bioassay records from PubChem.
